# Experimental data published in PubChem BioAssay (EPA / NIEHS).
# Activity calls are given as the source filed them. How the source made its calls: active means hit-call score of the fitted dose curve at least 0.9, where 1 is the maximum; inactive means score below 0.9.
# How the values were obtained:
# [1] = read-out: TIMP metallopeptidase inhibitor 2 (TIMP2), TIMP2 (gene 7077); assay: BSK_KF3CT_TIMP2: BioMAP Diversity Plus: KF3CT Assay for TIMP metallopeptidase inhibitor 2 (TIMP2) Biomarker Activity (AID 2283071); conditions: primary human keratinocytes with fibroblasts; actives raise or lower the signal
# How it was run: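 Co-culture of human primary keratinocytes and foreskin fibroblasts, measured 24 h after chemical dosing. TIMP-2 quantified by ELISA and fitted in both directions relative to DMSO. Cytotoxicity checked in parallel cultures by SRB total-protein staining.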
# [2] = read-out: Transforming growth factor beta 1 (TGFb1), TGFB1 (gene 7040); assay: BSK_KF3CT_TGFb1: BioMAP Diversity Plus: KF3CT Assay for Transforming growth factor beta 1 (TGFb1) Biomarker Activity (AID 2283072); conditions: primary human keratinocytes with fibroblasts; actives raise or lower the signal
# How it was run: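 Human keratinocyte/foreskin fibroblast co-culture; TGF-b1 measured by ELISA 24 h after dosing, fitted bidirectionally versus DMSO. Cytotoxicity checked in parallel cultures by total protein (SRB staining, 560 nm).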
# [3] = read-out: C-C motif chemokine 2 (Homo sapiens) (UniProt P13500); assay: BSK_KF3CT_MCP1: BioMAP Diversity Plus: KF3CT Assay for Monocyte Chemoattractant Protein 1 (MCP1/CCL2) Biomarker Activity (AID 2283073); conditions: primary human keratinocytes with fibroblasts; actives raise or lower the signal
# How it was run: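 Human keratinocyte plus foreskin fibroblast primary co-culture exposed to chemical for 24 h. MCP-1 levels measured by ELISA. Bidirectional curve fitting relative to DMSO negative control as baseline.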
# [4] = read-out: Matrix Metallopeptidase 9 (MMP9), MMP9 (gene 4318); assay: BSK_KF3CT_MMP9: BioMAP Diversity Plus: KF3CT Assay for Matrix Metallopeptidase 9 (MMP9) Biomarker Activity (AID 2283074); conditions: primary human keratinocytes with fibroblasts; actives raise or lower the signal
# How it was run: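 Keratinocyte plus foreskin fibroblast human primary skin co-culture was dosed with chemical and MMP-9 was quantified by ELISA 24 h later. Bidirectional curve fitting used DMSO as negative control and activity baseline.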
# CD40, CD40 (gene 958) [5] = assay: BSK_LPS_CD40: BioMAP Diversity Plus: LPS Assay for CD40 Biomarker Activity (AID 2283076); conditions: primary human HUVEC with PBMC; actives raise or lower the signal
# How it was run: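 Primary human umbilical vein endothelial cells co-cultured with peripheral blood mononuclear cells, LPS-stimulated, were dosed with chemical and read 24 h later. CD40 levels were measured by ELISA and fitted bidirectionally against DMSO as negative control and baseline.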
# [6] = read-out: E-selectin (Homo sapiens) (UniProt P16581); assay: BSK_LPS_Eselectin: BioMAP Diversity Plus: LPS Assay for Eselectin Biomarker Activity (AID 2283077); conditions: primary human HUVEC with PBMC; actives raise or lower the signal
# How it was run: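 Human umbilical vein endothelial cells co-cultured with peripheral blood mononuclear cells under LPS stimulation; E-selectin measured by ELISA 24 h after chemical dosing. Activity fitted bidirectionally against DMSO as negative control and baseline.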
# [7] = read-out: Interleukin-8 (IL8), CXCL8 (gene 3576); assay: BSK_LPS_IL8: BioMAP Diversity Plus: LPS Assay for Interleukin-8 (IL8) Biomarker Activity (AID 2283078); conditions: primary human HUVEC with PBMC; actives raise or lower the signal
# How it was run: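 Human umbilical vein endothelial cells co-cultured with PBMC were stimulated with LPS; IL-8 levels were measured by ELISA 24 h after chemical dosing. Activity was fitted bidirectionally against DMSO as negative control and baseline.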
# [8] = BSK_LPS_SRB: Viability Assessment in the BioMAP Diversity Plus: LPS Assay (AID 2283079); conditions: primary human HUVEC with PBMC;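 further: total protein by sulforhodamine B absorbance as a cytotoxicity measure; measured one day after compound addition; fitted in both directions against DMSO so loss or gain of signal counts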
# How it was run: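 Human umbilical vein endothelial cells co-cultured with PBMC (LPS system) were dosed for 24 h. Total protein was stained with 0.1% sulforhodamine B after 10% TCA fixation, read at 560 nm, and fitted bidirectionally against DMSO baseline.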
# [9] = read-out: Interleukin-1 alpha (IL1a), IL1A (gene 3552); assay: BSK_LPS_IL1a: BioMAP Diversity Plus: LPS Assay for Interleukin-1 alpha (IL1a) Biomarker Activity (AID 2283080); conditions: primary human HUVEC with PBMC; actives raise or lower the signal
# How it was run: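 Human umbilical vein endothelial cells co-cultured with peripheral blood mononuclear cells were LPS-stimulated and exposed to test chemicals for 24 h. IL-1 alpha was quantified by ELISA, with bidirectional curve fitting against DMSO as the negative control and baseline.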
# [10] = read-out: Monocyte Chemoattractant Protein-1 (MCP1), CCL2 (gene 6347); assay: BSK_LPS_MCP1: BioMAP Diversity Plus: LPS Assay for Monocyte Chemoattractant Protein-1 (MCP1) Biomarker Activity (AID 2283081); conditions: primary human HUVEC with PBMC; actives raise or lower the signal
# How it was run: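 HUVEC plus PBMC co-culture (human primary cells, LPS system) exposed to test chemical for 24 h; MCP-1 measured by ELISA. Bidirectional curve fitting against DMSO baseline; parallel SRB total-protein staining flags overt cytotoxicity.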
# [11] = BSK_LPS_PGE2: BioMAP Diversity Plus: LPS Assay for Prostaglandin E2 (PGE2) Biomarker Activity (AID 2283082); conditions: primary human HUVEC with PBMC; actives raise or lower the signal
# How it was run: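 HUVEC plus human PBMC co-culture stimulated with LPS; secreted PGE2 quantified by ELISA 24 h after chemical dosing. Activity fitted bidirectionally against DMSO baseline; parallel SRB staining (0.1% SRB after 10% TCA fixation, 560 nm) flags overt cytotoxicity.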
# [12] = read-out: Macrophage colony-stimulating factor (MCSF), CSF1 (gene 1435); assay: BSK_LPS_MCSF: BioMAP Diversity Plus: LPS Assay for Macrophage colony-stimulating factor (MCSF) Biomarker Activity (AID 2283083); conditions: primary human HUVEC with PBMC; actives raise or lower the signal
# How it was run: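 Human umbilical vein endothelial cells co-cultured with peripheral blood mononuclear cells were exposed to compound for 24 h. M-CSF levels were measured by ELISA, and bidirectional curve fitting used DMSO as the negative control and baseline.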
# [13] = read-out: Tissue Factor, F3 (gene 2152); assay: BSK_LPS_TissueFactor: BioMAP Diversity Plus: LPS Assay for Tissue Factor Biomarker Activity (AID 2283084); conditions: primary human HUVEC with PBMC; actives raise or lower the signal
# How it was run: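 Human umbilical vein endothelial cells co-cultured with peripheral blood mononuclear cells were dosed and stimulated with LPS. Cell-surface CD142 was quantified by ELISA at 24 h. Activity was fitted bidirectionally against DMSO baseline.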
# [14] = read-out: Tumor necrosis factor (Homo sapiens) (UniProt P01375); assay: BSK_LPS_TNFa: BioMAP Diversity Plus: LPS Assay for Tumour Necrosis Factor alpha (TNFa) Biomarker Activity (AID 2283085); conditions: primary human HUVEC with PBMC; actives raise or lower the signal
# How it was run: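 Human umbilical vein endothelial cells co-cultured with PBMC and stimulated with LPS. TNFa was measured by ELISA 24 h after chemical dosing, fitted bidirectionally relative to DMSO.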
# CD38, CD38 (gene 952) = assay: BSK_SAg_CD38: BioMAP Diversity Plus: SAg Assay for CD38 Biomarker Activity (AID 2283087); conditions: primary human HUVEC with PBMC; actives raise or lower the signal
# How it was run: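 Human HUVEC plus PBMC co-culture stimulated with superantigen; CD38 measured by ELISA 24 h after chemical dosing. Fluorescence read-out, bidirectional fit against DMSO; cytotoxicity tracked in parallel by SRB and Alamar Blue.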
# CD40, CD40 (gene 958) [15] = assay: BSK_SAg_CD40: BioMAP Diversity Plus: SAg Assay for CD40 Biomarker Activity (AID 2283088); conditions: primary human HUVEC with PBMC; actives raise or lower the signal
# How it was run: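 Human umbilical vein endothelial cells co-cultured with PBMC; CD40 levels measured by ELISA with fluorescence read-out 24 h after chemical dosing. Gain or loss of signal fitted bidirectionally against DMSO baseline.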
# CD69, CD69 (gene 969) = assay: BSK_SAg_CD69: BioMAP Diversity Plus: SAg Assay for CD69 Biomarker Activity (AID 2283089); conditions: primary human HUVEC with PBMC; actives raise or lower the signal
# How it was run: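 Values derive from bidirectional fitting relative to DMSO vehicle. Cells: umbilical vein endothelium plus peripheral blood mononuclear cells, treated 24 h before fluorescent ELISA for CD69.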
# [16] = read-out: Monocyte Chemoattractant Protein-1 (MCP1), CCL2 (gene 6347); assay: BSK_SAg_MCP1: BioMAP Diversity Plus: SAg Assay for Monocyte Chemoattractant Protein-1 (MCP1) Biomarker Activity (AID 2283090); conditions: primary human HUVEC with PBMC; actives raise or lower the signal
# How it was run: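 MCP-1 levels in the endothelial–PBMC SAg co-culture were quantified by ELISA at 24 h post-dosing; both increases and decreases versus DMSO scored. Cytotoxicity monitored by SRB total protein in parallel cultures.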
# [17] = read-out: Vascular cell adhesion molecule 1 (VCAM1), VCAM1 (gene 7412); assay: BSK_LPS_VCAM1: BioMAP Diversity Plus: LPS Assay for Vascular cell adhesion molecule 1 (VCAM1) Biomarker Activity (AID 2283086); conditions: primary human HUVEC with PBMC; actives raise or lower the signal
# How it was run: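 Human umbilical vein endothelial cells co-cultured with PBMC and stimulated with LPS; VCAM-1 measured by ELISA 24 h after dosing. Bidirectional curve fitting against DMSO baseline; cytotoxicity tracked in parallel by SRB total-protein staining.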
# Sequence of Tumor necrosis factor (Homo sapiens) (P01375 whole entry, looked up): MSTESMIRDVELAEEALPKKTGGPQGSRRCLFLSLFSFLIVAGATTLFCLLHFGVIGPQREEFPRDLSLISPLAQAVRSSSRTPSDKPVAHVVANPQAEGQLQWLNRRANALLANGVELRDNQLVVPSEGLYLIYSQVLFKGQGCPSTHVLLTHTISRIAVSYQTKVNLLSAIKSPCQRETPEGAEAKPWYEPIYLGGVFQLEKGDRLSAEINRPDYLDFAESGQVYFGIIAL
# Sequence of E-selectin (Homo sapiens) (P16581 whole entry, looked up): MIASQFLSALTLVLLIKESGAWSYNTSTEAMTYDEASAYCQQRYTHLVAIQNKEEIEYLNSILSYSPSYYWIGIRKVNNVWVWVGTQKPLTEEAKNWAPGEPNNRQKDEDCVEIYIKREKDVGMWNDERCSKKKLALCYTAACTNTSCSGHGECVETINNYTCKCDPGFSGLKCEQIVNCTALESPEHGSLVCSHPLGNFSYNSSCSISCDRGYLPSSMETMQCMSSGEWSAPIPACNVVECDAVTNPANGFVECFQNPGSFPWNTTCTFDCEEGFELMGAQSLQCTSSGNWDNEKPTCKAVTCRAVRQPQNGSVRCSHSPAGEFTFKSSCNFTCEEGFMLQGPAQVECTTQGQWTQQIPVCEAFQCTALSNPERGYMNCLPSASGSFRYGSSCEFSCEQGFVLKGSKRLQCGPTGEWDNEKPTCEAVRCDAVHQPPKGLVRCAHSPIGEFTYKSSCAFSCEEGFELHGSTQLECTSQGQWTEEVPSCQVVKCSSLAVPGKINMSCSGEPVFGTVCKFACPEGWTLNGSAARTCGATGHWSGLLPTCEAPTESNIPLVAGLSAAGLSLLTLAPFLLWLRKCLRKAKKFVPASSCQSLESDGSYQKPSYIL
smiles,measurement,setting,value
CSc1nc(NC(C)C)nc(NC(C)C)n1,outcome,[1],inactive
same,outcome,[2],inactive
same,outcome,[3],inactive
same,outcome,[4],inactive
same,outcome,"CD40, CD40 (gene 958) [5]",inactive
same,outcome,[6],inactive
same,outcome,[7],inactive
same,outcome,[8],inactive
same,outcome,[9],inactive
same,outcome,[10],inactive
same,outcome,[11],inactive
same,outcome,[12],inactive
same,outcome,[13],inactive
same,AC50,[14],4.47 µM (active)
same,outcome,"CD38, CD38 (gene 952)",inactive
same,outcome,"CD40, CD40 (gene 958) [15]",inactive
same,outcome,"CD69, CD69 (gene 969)",inactive
same,AC50,[16],36.5 µM (active)
CCc1cnc(C2=NC(C)(C(C)C)C(=O)N2)c(C(=O)O)c1 (stereo not drawn),outcome,[1],inactive
same,outcome,[2],inactive
same,outcome,[3],inactive
same,outcome,[4],inactive
same,outcome,"CD40, CD40 (gene 958) [5]",inactive
same,outcome,[6],inactive
same,outcome,[7],inactive
same,outcome,[8],inactive
same,outcome,[9],inactive
same,outcome,[10],inactive
same,outcome,[11],inactive
same,outcome,[12],inactive
same,outcome,[13],inactive
same,outcome,[14],inactive
same,outcome,"CD38, CD38 (gene 952)",inactive
same,outcome,"CD40, CD40 (gene 958) [15]",inactive
same,outcome,"CD69, CD69 (gene 969)",inactive
same,outcome,[16],inactive
CCOP(=S)(OCC)Oc1ccc2c(C)c(Cl)c(=O)oc2c1,outcome,[1],inactive
same,outcome,[2],inactive
same,outcome,[3],inactive
same,outcome,[4],inactive
same,outcome,"CD40, CD40 (gene 958) [5]",inactive
same,outcome,[6],inactive
same,outcome,[7],inactive
same,outcome,[8],inactive
same,outcome,[9],inactive
same,outcome,[10],inactive
same,outcome,[11],inactive
same,outcome,[12],inactive
same,outcome,[13],inactive
same,outcome,[14],inactive
same,outcome,[17],inactive
same,outcome,"CD38, CD38 (gene 952)",inactive
same,outcome,"CD40, CD40 (gene 958) [15]",inactive
same,outcome,"CD69, CD69 (gene 969)",inactive
same,outcome,[16],inactive
CCOP(=O)(NC(C)C)Oc1ccc(SC)c(C)c1 (stereo not drawn),outcome,[1],inactive
same,outcome,[2],inactive
same,outcome,[3],inactive
same,outcome,[4],inactive
same,outcome,"CD40, CD40 (gene 958) [5]",inactive
same,outcome,[6],inactive
same,outcome,[7],inactive
same,outcome,[8],inactive
same,outcome,[9],inactive
same,outcome,[10],inactive
same,outcome,[11],inactive
same,outcome,[12],inactive
same,outcome,[13],inactive
same,outcome,[14],inactive
same,outcome,"CD38, CD38 (gene 952)",inactive
same,outcome,"CD40, CD40 (gene 958) [15]",inactive
same,outcome,"CD69, CD69 (gene 969)",inactive
same,outcome,[16],inactive
Nc1nc(N)nc(NC2CC2)n1,outcome,[1],inactive
same,outcome,[2],inactive
same,outcome,[3],inactive
same,outcome,[4],inactive
same,outcome,"CD40, CD40 (gene 958) [5]",inactive
same,outcome,[6],inactive
same,outcome,[7],inactive
same,outcome,[8],inactive
same,outcome,[9],inactive
same,outcome,[10],inactive
same,outcome,[11],inactive
same,outcome,[12],inactive
same,outcome,[13],inactive
same,outcome,[14],inactive
same,outcome,"CD38, CD38 (gene 952)",inactive
same,outcome,"CD40, CD40 (gene 958) [15]",inactive
same,outcome,"CD69, CD69 (gene 969)",inactive
same,outcome,[16],inactive
CC(C)[C@H](C(=O)O[C@H](C#N)c1cccc(Oc2ccccc2)c1)c1ccc(Cl)cc1,outcome,[2],inactive
same,outcome,[3],inactive
same,outcome,[4],inactive
same,outcome,"CD40, CD40 (gene 958) [5]",inactive
same,AC50,[6],7.16 µM (active)
same,AC50,[7],5.9 µM (active)
same,outcome,[8],inactive
same,outcome,[9],inactive
same,outcome,[10],inactive
same,outcome,[12],inactive
same,outcome,[13],inactive
same,outcome,[14],inactive
same,outcome,[17],inactive
same,outcome,"CD38, CD38 (gene 952)",inactive
same,outcome,"CD40, CD40 (gene 958) [15]",inactive
same,outcome,"CD69, CD69 (gene 969)",inactive
same,outcome,[16],inactive
